Holding throughout (experiment): DAPPL (digital affinity profiling via proximity ligation, sequencing); 10 mM Tris-HCl pH 7.5, 50 mM NaCl, 1 mM DTT, 4% glycerol, room temperature, 30 min; GST-TFs on glutathione beads, 16-mer random dsDNA library, 0.1% formaldehyde crosslink after washing; high values mean tight binding
The target in one test is T1, FLI1 (Homo sapiens, UniProt Q01543 1-452).
T1 sequence: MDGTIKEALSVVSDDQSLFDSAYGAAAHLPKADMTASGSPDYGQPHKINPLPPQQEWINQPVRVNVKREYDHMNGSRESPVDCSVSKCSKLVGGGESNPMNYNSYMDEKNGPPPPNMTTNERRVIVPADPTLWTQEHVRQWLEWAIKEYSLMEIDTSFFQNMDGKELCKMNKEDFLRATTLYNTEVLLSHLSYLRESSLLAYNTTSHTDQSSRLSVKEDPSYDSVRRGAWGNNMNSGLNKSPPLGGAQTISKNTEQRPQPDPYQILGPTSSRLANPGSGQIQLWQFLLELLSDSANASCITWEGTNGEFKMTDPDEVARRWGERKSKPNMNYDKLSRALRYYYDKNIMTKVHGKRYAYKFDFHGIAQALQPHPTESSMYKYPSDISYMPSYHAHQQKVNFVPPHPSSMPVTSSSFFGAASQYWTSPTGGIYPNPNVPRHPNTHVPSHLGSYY
Particulars: protein: recombinant; tags: N-terminal GST; dsDNA, one strand shown. The method in brief: (§1)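 Pools were built from human transcription factors expressed in yeast as GST fusions, captured on glutathione beads and DNA-barcoded, along with a tag-only sample. Incubation with 200 nmole of a 16-mer random double-stranded DNA library lasted 30 min at room temperature in Tris/NaCl/DTT/glycerol buffer, and was followed by washing, 0.1% formaldehyde crosslinking, proximity ligation, PCR amplification and Illumina NextSeq500 sequencing. Binding signal is the quotient of each hexamer's read frequency for a factor and its frequency for the tag-only sample.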

For the next test, the target named is T2, ELK1 (Homo sapiens, UniProt P19419 1-428).
T2 sequence: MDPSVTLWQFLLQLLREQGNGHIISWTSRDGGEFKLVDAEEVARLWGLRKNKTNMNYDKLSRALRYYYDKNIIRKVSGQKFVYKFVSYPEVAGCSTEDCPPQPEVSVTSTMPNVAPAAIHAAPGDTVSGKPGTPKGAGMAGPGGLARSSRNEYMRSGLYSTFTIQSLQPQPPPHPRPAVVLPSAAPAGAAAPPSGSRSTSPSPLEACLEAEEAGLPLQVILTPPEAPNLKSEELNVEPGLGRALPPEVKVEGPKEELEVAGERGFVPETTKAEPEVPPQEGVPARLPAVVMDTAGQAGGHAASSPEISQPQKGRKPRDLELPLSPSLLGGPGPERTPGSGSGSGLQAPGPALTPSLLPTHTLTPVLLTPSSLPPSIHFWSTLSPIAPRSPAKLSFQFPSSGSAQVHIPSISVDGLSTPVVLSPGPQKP
The settings on record: protein: recombinant; tags: N-terminal GST; dsDNA, one strand shown. A digest of the protocol: as §1

The target in a further test is T3, GABPA (Homo sapiens, UniProt Q06546 1-454).
T3 sequence: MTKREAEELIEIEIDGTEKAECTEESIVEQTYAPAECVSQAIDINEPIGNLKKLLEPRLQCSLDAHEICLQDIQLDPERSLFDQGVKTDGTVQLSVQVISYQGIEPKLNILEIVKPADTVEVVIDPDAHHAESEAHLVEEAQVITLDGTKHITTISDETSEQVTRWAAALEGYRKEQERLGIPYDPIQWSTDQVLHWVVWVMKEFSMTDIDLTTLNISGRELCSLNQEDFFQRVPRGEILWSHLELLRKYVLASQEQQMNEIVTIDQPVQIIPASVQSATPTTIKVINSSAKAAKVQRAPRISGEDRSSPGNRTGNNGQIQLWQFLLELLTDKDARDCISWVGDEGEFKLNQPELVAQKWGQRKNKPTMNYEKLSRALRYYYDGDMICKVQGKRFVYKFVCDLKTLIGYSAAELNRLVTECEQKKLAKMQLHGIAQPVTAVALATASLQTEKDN
Particulars: protein: recombinant; tags: N-terminal GST; dsDNA, one strand shown. The method in brief:
as §1

In the next test the target is T4, ERG (Homo sapiens, UniProt P11308 1-479).
T4 sequence: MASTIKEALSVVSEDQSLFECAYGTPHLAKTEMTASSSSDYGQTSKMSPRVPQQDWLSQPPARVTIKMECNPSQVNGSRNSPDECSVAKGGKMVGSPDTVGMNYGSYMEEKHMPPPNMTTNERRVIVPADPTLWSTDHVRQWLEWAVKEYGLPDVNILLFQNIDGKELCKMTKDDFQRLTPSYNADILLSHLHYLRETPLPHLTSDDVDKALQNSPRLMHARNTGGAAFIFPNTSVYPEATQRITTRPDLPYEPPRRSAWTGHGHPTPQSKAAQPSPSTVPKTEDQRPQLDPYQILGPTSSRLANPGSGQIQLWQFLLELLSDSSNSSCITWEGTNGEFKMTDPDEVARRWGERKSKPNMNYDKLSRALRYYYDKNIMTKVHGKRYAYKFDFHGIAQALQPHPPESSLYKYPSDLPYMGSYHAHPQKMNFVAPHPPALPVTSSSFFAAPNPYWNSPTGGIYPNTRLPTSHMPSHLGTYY
Particulars: protein: recombinant; tags: N-terminal GST; dsDNA, one strand shown. The method in brief:
as §1

A further test addresses ELF1 (Homo sapiens, UniProt P32519 1-619). Particulars: protein: recombinant; tags: N-terminal GST; dsDNA, one strand shown. A digest of the protocol: as §1
Another test deals with T5, EHF (Homo sapiens, UniProt Q9NZC4 1-300).
T5 sequence: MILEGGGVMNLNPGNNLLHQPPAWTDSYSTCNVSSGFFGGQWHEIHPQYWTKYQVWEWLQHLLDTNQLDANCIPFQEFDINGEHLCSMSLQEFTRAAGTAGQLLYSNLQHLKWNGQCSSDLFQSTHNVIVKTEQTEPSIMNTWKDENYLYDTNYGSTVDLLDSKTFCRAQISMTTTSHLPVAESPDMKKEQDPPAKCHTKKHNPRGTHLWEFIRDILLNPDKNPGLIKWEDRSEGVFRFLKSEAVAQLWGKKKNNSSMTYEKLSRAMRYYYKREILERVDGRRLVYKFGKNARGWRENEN
Particulars: protein: recombinant; tags: N-terminal GST; dsDNA, one strand shown. A digest of the protocol:
as §1

A further test has as its target SPI1 (Homo sapiens, UniProt P17947 1-270). The settings on record: protein: recombinant; tags: N-terminal GST; dsDNA, one strand shown. The method in brief:
as §1

Another test has as its target SPIB (Homo sapiens, UniProt Q01892 1-262). Particulars: protein: recombinant; tags: N-terminal GST; dsDNA, one strand shown. The method in brief: as §1
The next test has as its target T6, ELK3 (Homo sapiens, UniProt P41970 1-407).
T6 sequence: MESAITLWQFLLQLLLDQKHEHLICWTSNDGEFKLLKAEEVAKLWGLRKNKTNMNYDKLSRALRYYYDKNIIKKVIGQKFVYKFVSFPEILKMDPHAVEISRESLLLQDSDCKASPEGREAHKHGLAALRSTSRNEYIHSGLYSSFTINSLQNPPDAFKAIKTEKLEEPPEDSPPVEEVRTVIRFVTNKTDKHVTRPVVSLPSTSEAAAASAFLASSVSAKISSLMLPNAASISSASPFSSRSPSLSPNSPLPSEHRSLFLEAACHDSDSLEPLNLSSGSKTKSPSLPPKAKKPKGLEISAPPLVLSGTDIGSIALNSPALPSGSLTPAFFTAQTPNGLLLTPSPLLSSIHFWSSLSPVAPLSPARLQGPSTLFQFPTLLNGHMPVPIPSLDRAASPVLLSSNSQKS
The settings on record: protein: recombinant; tags: N-terminal GST; dsDNA, one strand shown. The method in brief: as §1

The target of a further test is T7, FEV (Homo sapiens, UniProt Q99581 1-238).
T7 sequence: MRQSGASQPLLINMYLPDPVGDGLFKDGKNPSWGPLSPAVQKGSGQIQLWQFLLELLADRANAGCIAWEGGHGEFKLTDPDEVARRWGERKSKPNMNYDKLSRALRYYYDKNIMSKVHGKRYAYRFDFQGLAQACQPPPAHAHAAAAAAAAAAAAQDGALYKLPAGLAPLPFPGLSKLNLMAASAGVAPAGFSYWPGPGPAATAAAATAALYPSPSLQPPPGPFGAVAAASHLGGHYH
The settings on record: protein: recombinant; tags: N-terminal GST; dsDNA, one strand shown. A digest of the protocol:
as §1

A further test addresses ETV5 (Homo sapiens, UniProt P41161 1-510). Particulars: protein: recombinant; tags: N-terminal GST; dsDNA, one strand shown. The method in brief: as §1
Another test has as its target HSF1 (Homo sapiens, UniProt Q00613 1-529). Particulars: protein: recombinant; tags: N-terminal GST; chain copies: 3; dsDNA, one strand shown. The method in brief:
as §1

The next test deals with T8, SPIC (Homo sapiens, UniProt Q8N5J4 1-248).
T8 sequence: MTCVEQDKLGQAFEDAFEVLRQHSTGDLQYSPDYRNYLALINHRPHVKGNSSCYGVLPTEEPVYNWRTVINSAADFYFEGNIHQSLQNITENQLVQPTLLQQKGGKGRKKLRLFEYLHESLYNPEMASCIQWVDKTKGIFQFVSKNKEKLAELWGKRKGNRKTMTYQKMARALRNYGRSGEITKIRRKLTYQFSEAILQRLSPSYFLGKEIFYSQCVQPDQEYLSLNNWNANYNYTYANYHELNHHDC
Particulars: protein: recombinant; tags: N-terminal GST; dsDNA, one strand shown. The method in brief:
as §1

Another test has as its target ELF4 (Homo sapiens, UniProt Q99607 1-663). Particulars: protein: recombinant; tags: N-terminal GST; dsDNA, one strand shown. A digest of the protocol:
as §1

For the next test, the target named is T9, ELK4 (Homo sapiens, UniProt P28324-2 1-405).
T9 sequence: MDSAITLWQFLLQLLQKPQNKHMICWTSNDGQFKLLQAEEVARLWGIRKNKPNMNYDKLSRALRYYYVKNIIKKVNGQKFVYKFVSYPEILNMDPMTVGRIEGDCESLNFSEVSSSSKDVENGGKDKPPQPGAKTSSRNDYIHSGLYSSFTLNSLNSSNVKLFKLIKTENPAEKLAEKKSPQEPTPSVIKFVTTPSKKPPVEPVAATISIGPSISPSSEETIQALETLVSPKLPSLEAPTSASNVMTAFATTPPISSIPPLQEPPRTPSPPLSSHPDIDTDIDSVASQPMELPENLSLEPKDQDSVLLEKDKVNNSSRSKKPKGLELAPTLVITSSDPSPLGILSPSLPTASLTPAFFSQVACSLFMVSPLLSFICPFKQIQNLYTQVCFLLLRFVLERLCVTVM
Particulars: protein: recombinant; tags: N-terminal GST; dsDNA, one strand shown. The method in brief: as §1

In the next test the target is T10, ETV2 (Homo sapiens, UniProt O00321 1-342).
T10 sequence: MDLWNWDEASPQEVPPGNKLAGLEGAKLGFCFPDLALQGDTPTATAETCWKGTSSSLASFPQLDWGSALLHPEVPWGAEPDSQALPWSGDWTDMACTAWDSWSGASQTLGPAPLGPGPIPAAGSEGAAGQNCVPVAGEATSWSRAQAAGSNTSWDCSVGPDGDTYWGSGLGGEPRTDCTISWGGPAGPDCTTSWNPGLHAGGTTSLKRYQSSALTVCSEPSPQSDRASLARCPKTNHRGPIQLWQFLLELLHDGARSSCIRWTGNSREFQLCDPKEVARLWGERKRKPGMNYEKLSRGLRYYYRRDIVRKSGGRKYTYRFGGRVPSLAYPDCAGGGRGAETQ
Particulars: protein: recombinant; tags: N-terminal GST; dsDNA, one strand shown. A digest of the protocol:
as §1

A further test deals with T11, ELF3 (Homo sapiens, UniProt P78545 1-371).
T11 sequence: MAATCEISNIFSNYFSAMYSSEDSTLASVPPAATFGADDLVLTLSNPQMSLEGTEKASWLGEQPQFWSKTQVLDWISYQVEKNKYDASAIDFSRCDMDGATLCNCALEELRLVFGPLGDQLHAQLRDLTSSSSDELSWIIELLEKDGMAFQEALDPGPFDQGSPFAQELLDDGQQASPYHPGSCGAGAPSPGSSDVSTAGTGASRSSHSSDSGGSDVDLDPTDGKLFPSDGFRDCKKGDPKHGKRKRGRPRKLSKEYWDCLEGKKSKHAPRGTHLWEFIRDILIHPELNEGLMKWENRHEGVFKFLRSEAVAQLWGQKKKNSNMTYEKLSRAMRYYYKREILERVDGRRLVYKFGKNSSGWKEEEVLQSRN
Particulars: protein: recombinant; tags: N-terminal GST; dsDNA, one strand shown. The method in brief: as §1

The next test addresses ETV1 (Homo sapiens, UniProt P50549 1-477). Particulars: protein: recombinant; tags: N-terminal GST; dsDNA, one strand shown. The method in brief:
as §1

Chain of ELF1 (P32519 whole entry): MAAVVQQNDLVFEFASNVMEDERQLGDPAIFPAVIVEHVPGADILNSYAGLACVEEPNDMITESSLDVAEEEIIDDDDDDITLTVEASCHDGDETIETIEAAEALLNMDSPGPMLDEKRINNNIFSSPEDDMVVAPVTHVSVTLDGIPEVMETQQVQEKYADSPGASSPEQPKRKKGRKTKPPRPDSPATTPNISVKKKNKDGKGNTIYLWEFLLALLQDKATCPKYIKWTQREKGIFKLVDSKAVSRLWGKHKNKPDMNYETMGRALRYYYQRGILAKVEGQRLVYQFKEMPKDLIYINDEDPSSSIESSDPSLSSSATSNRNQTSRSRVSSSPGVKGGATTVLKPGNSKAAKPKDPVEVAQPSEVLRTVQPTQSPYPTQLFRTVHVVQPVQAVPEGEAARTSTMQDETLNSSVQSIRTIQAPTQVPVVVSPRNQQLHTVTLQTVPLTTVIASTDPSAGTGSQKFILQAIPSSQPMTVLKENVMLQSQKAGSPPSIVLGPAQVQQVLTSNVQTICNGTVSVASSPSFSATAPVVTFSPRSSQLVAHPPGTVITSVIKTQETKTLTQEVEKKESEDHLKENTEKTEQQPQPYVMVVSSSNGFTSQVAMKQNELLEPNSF
Chain of SPIB (Q01892 whole entry): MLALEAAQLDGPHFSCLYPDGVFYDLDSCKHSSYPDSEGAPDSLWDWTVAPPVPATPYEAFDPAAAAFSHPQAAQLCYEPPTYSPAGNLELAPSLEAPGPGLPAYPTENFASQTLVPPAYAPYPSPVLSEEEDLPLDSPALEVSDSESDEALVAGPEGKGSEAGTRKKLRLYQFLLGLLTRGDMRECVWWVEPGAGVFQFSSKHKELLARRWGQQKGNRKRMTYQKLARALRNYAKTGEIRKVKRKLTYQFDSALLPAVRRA
Chain of ETV5 (P41161 whole entry): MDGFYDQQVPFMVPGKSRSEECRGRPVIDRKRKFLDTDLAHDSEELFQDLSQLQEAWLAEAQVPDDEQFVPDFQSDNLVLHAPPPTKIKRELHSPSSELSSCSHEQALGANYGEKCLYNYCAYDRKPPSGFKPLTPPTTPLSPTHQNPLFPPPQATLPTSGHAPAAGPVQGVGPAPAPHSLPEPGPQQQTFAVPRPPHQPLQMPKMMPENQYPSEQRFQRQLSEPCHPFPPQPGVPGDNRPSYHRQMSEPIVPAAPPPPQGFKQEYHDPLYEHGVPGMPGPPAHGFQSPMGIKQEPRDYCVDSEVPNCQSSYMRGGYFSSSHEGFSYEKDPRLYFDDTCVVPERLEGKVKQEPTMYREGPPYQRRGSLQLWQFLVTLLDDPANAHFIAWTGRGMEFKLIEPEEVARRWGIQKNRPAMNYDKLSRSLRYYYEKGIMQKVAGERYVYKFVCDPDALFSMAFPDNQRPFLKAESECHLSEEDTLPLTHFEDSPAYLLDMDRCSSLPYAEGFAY
Chain of ELF4 (Q99607 whole entry): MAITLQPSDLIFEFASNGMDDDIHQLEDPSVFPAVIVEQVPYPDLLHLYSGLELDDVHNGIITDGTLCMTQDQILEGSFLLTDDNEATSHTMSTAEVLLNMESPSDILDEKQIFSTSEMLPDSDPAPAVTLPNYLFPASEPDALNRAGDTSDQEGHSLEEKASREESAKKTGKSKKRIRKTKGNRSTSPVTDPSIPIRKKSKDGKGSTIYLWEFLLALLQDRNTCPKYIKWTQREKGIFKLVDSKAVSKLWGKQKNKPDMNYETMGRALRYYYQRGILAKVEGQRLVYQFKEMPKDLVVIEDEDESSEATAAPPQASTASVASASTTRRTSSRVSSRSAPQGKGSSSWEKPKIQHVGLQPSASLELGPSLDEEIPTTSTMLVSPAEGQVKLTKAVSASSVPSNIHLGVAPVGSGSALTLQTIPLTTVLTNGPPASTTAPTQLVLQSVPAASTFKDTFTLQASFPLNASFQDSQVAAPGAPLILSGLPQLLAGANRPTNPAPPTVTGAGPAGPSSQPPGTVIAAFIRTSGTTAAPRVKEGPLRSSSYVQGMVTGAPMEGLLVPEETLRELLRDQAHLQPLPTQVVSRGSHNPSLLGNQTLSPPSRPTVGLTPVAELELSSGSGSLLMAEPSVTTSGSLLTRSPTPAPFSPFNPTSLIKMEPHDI
Chain of HSF1 (Q00613 whole entry): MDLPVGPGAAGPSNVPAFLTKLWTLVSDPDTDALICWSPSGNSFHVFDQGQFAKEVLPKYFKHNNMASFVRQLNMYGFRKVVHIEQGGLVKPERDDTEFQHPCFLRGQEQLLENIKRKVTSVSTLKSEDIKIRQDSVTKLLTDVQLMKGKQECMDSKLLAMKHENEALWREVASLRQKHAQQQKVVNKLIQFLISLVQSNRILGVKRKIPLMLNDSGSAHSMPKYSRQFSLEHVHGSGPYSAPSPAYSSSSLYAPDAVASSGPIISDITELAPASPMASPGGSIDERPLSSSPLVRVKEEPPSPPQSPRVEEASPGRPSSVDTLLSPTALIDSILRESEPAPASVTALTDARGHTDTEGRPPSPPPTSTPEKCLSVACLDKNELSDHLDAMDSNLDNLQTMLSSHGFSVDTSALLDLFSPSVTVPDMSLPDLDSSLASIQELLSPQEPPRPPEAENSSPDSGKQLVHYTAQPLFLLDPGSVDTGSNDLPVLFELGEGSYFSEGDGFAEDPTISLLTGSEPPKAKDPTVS
Chain of ETV1 (P50549 whole entry): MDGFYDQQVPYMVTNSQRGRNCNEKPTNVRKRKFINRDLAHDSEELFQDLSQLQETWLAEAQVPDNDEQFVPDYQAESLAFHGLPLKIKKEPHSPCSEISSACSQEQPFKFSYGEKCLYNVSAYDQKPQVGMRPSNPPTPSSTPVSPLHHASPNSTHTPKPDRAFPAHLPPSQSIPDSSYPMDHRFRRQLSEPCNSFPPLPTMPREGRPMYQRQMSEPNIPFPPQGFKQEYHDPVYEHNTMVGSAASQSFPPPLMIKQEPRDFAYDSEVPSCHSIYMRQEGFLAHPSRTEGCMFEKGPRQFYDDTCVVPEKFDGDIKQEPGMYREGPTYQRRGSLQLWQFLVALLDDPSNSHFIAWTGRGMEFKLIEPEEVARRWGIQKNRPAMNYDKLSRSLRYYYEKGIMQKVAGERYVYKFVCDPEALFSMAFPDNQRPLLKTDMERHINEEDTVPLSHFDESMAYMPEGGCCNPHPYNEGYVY

As for CGACCA, the binding signal was 1.2 fold enrichment (6-mer frequency, TF over GST control) with FLI1; 1.27 fold enrichment (6-mer frequency, TF over GST control) in the test with ELK1; 1.23 fold enrichment (6-mer frequency, TF over GST control) with GABPA; 1.15 fold enrichment (6-mer frequency, TF over GST control) with ERG; 1.31 fold enrichment (6-mer frequency, TF over GST control) with ELF1; 1.28 fold enrichment (6-mer frequency, TF over GST control) with EHF. Also, the binding signal with SPI1 is 1.24 fold enrichment (6-mer frequency, TF over GST control); in the test with SPIB, 1.16 fold enrichment (6-mer frequency, TF over GST control); in the test with ELK3, 1.37 fold enrichment (6-mer frequency, TF over GST control); in the test with FEV it was 1.3 fold enrichment (6-mer frequency, TF over GST control); in the test with ETV5, 1.17 fold enrichment (6-mer frequency, TF over GST control); with HSF1, 1.14 fold enrichment (6-mer frequency, TF over GST control). Further, the binding signal is 1.12 fold enrichment (6-mer frequency, TF over GST control) with SPIC; 1.39 fold enrichment (6-mer frequency, TF over GST control) with ELF4; 1.31 fold enrichment (6-mer frequency, TF over GST control) in the test with ELK4; 1.35 fold enrichment (6-mer frequency, TF over GST control) in the test with ETV2; 1.32 fold enrichment (6-mer frequency, TF over GST control) with ELF3; 1.23 fold enrichment (6-mer frequency, TF over GST control) with ETV1.

The values are drawn from publication PMC7862700, “An all-to-all approach to the identification of sequence-specific readers for epigenetic DNA modifications on cytosine”.
